Experimental data from the OligoGym collection.

Target: PTGFRN
Test: pooled miR-30 sensor sort-seq; sequence = guide strand
Details: shRNA
Also: reference of the scale not given here.

Sequence | sensor-assay potency score (higher = more potent)
TATTTTAGCGTCCAGTCCCCGT | -1.12
TTTTCTTTGCTAACATCCCGAA | -0.589
TTTTCTTGGATTTCCTGCCAGT | -0.278
TTGAACATTTGTAGTGGCCTTG | -0.0806
TTTGCTAACATCCCGAACCAGT | -0.807
TAAAACAACGCCATCCACCCGT | -0.0584
TTGGAGAAGACATCCTTGCTTT | -0.201

Target: PTGFR
Test: as above
Details: shRNA

Sequence | sensor-assay potency score (higher = more potent)
TTGACTGGCAAGCTTATAGAGA | -0.966
TCTGTGTTGTAGAAACACCAGG | -1.29
TTTGACAAATTTCAAAACCTGA | -0.803
TGCACAACAATGAAACACCAAG | -1.45
TTTAATGGAACTAAGCTCCCAA | 0.844
TTGTGTTTGAAAGAAGCGCAGC | -0.804
TAACTAACTGAAATATTGCCAA | -0.195
TTTGATGTCTTCTGTGTTGTAG | 0.583
TTTTATAGTCTCGATGTCCAAG | -0.668
TTGTAGAAACACCAGGTCCTCG | -0.683
TTTGTGACTCCAATACACCGCT | -0.161
TTGCACAACAATGAAACACCAA | 0.0591

Target: PTH2R
Test: as above
Details: shRNA

Sequence | sensor-assay potency score (higher = more potent)
TAGAACTCTAACCGTATTCAGA | -0.533
TATATTGTGATTTGTCCACAGA | -0.718
TAAATAAACATCACAACAGCAA | -0.154
TTAAGTAACACCTTAACTGAAT | -1.01
TAAACTACTCCATTGACACTTG | -0.214
TAAGCTGTGCATAAAATCCCAT | -0.0361
TTTGCCAGAGATAAGCACCATG | -0.588
TAGTGCAATGCAATCGTCTGAA | -0.115
TAGCTGCTAAGATCGGTGCTTG | -0.715
TTTAGATCCTAATTGCTCCTAT | 0.713
TTTCAGCACAAGGACAATCTGC | -0.513
TAGAATATCATCTCCCTGCCTC | -0.315

Target: PTPN7
Test: as above
Details: shRNA

Sequence | sensor-assay potency score (higher = more potent)
TAGACAGACACGGCTCTGGGGA | -0.764
TTCTCCTCGGGCTTTCAGCTGT | -0.819
TCTTGCCACACCATCTCCCAGA | -0.679
TTGTCCTTACTGCTGCTGCTTC | -0.729
TTGGCATTGATGTAATCTCCGT | -0.978
TTCTGGTGTCTGATGGTCTGGC | -0.217
TTCTTCTTCCAGTTGCTTGGGG | 0.0231
TAGAACAGGAAACTGAAGCTCA | 0.0685
TAGTGGACACATTTCTCCTTGC | -0.219
